CYP2C19 inhib: blockers of cytochrome P450 2C19 activity – biochemical, luminescence, ADME assay, primary screen; CYP2C19 Supersomes, luciferin-H EGE luminescence, 30 min; actives 21% (n = 96,000); P33261; inhibition, % at 5 µM;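 active means CYP2C19 inhibition above a set limit at 5 µM in the primary screen, cut at about 50% in these data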;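 further: plate controls were negative control wells for no effect and 2.5 mM tranylcypromine positive control for full effect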
Target sequence (P33261 whole entry, looked up): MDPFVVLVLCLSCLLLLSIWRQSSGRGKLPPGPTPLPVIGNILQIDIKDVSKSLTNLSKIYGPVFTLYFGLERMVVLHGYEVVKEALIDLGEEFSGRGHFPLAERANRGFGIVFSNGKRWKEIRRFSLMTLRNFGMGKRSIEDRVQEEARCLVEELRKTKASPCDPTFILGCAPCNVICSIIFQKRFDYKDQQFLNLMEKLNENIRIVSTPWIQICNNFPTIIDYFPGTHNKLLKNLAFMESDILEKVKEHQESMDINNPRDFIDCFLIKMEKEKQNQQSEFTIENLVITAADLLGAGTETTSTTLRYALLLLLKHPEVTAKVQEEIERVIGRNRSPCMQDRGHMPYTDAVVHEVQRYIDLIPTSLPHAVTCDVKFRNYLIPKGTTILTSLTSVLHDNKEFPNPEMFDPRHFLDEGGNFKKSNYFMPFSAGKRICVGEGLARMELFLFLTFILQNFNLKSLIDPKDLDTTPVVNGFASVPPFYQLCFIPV
CYP2C19 act: human CYP2C19 activators, primary screen, biochemical, luminescence; recombinant CYP2C19, luciferin-H EGE luminescence; hits give high values; 0 = fully inhibited enzyme, 1 = untreated enzyme; activation factor at 5 µM; AID 1025, 2008; 96,000 tested, under 10 active;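 active means activation factor of at least 2 at 5 µM in the primary screen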;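 further: 0 = wells with 2.5 mM tranylcypromine and 1 = vehicle-only wells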
PostGolgi yeast: phenotypic screen on post-Golgi transport, primary screen; post-Golgi transport phenotypic cell assay; actives 0.9% (n = 98,000); inhibition, % at 10 µM;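 further: yeast cells grown in 1536-well plates; yeast grown about 18 h at 30C before absorbance read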
CYP2C9 activ: human CYP2C9 activators, primary screen, biochemical, luminescence; activation factor at 5 µM; Cytochrome P450 2C9 (Homo sapiens), P11712; recombinant CYP2C9, luciferin-H conversion; hits give high values; factor 1 = untreated enzyme, 0 = blocked; actives 1.4% (n = 96,000);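 active means activation factor of 2 or more for CYP2C9 at a 5 µM dose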;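 further: 0 = sulfaphenazole-blocked wells and 1 = vehicle-only wells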
CYP2C9 inhib: blockers of cytochrome P450 2C9 activity – biochemical, luminescence, ADME assay, primary screen; inhibition, % at 5 µM; P11712; actives 20% (n = 96,000); CYP2C9 Supersomes, luciferin-H conversion;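 active means blocking of liver enzyme CYP2C9 beyond about 50% at 5 µM, limit read from the data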
PostGolgi ctrl: growth inhibition of yeast control strain, primary screen, counter-screen for post-Golgi transport modulator project | AID 738, 2007 | efflux-deficient yeast background strain, growth absorbance A615, 16 h | actives 5% (n = 98,000) | inhibition, % at 10 µM
Numbers without * were called inactive; nt = no result given. This is a sample that favours compounds with a hit; in the whole collection about 32% have one here. Unless noted, no stated cut-off is given here; in the data, active means inhibition above about 30%; inactive means the rest.

SMILES	CYP2C19 inhib	CYP2C19 act	PostGolgi yeast	CYP2C9 activ	CYP2C9 inhib	PostGolgi ctrl
O=C(Nc1ccccn1)c1cccc(S(=O)(=O)N2CCCCC2)c1	nt	nt	-7	nt	nt	-11
CCOC(=O)C(C(=O)OCC)N(C#N)c1nc(SC)nc(N(C)C)n1	46	0.5	-5	1	-4	-4
COC(=O)c1cc(OC)c(OC)cc1NC(=O)Nc1ccc(OC)cc1OC	68*	0.3	-1	0.2	84*	5
CCSC1=C(C#N)C(c2cccs2)C(C(=O)OC)=C(C)N1 (stereo unspecified)	88*	0.1	10	0.1	91*	14
O=C(NCc1ccco1)NC12CC3CC(CC(C3)C1)C2	8	0.9	0	1	-2	5
OCc1ccccc1CNCc1ccccc1	62*	0.4	-1	0.9	8	-5
CCS(=O)(=O)n1nc(-c2ccccc2)nc1SC	56*	0.4	-3	1.1	-11	2
O=C(CN(Cc1ccco1)C(=O)CNS(=O)(=O)c1ccccc1)NCc1ccc(F)cc1	61*	0.4	-8	0.4	62*	10
O=C(Nc1cccc(F)c1)C1CCN(C(=O)Cc2ccccc2)CC1	13	0.9	0	0.9	10	14
Cn1nnnc1SCC(=O)Nc1cc(C(=O)O)cc(C(=O)O)c1	3	1	20	1	4	0
O/N=C/c1ccccc1Oc1ccccc1	73*	0.3	2	0.5	45	11
N#CC(C(=O)C1CCCCC1)c1nc2ccccc2[nH]1 (stereo unspecified)	18	0.8	-4	0.6	42	47*
O=C(O)Cc1ccc(NC(=O)c2ccc(NC(=O)c3ccco3)cc2)cc1	23	0.8	-1	0.9	7	3
Cc1cc(Nc2nnnn2-c2ccccc2)n(-c2ccccc2)n1	9	0.9	2	0.8	24	13
FC(F)(F)c1cc(-c2ccco2)nc(-n2nc(C(F)(F)F)cc2C2CC2)n1	5	0.9	3	0.8	20	6
O=C(CCc1ccc(S(=O)(=O)N2CCOCC2)cc1)Nc1ccc(N2CCOCC2)cc1	-21	1.2	6	1.1	-9	7
COc1ccc(NC(C)=O)cc1NC(=O)CN1CCN(CC(=O)Nc2ccccc2Cl)CC1	46	0.5	7	0.8	23	8
Cc1cc2nc(-c3ccc(SCc4ccccc4C#N)nc3)[nH]c2cc1C	34	0.7	0	0.7	34	0
CCOC(=O)CCCNC(=O)CCCNC(=O)C(c1ccccc1)c1ccccc1	nt	nt	2	nt	nt	-4
Cc1nc2sc(C(c3cccc(F)c3)N3CCCCC3)c(O)n2n1 (stereo unspecified)	28	0.7	-2	0.9	12	7
CC(C)C(OC(=O)c1ccco1)C(=O)NCc1ccco1 (stereo unspecified)	-3	1	-2	1.1	-13	11
O=S1(=O)C=C(SCc2ccc(Cl)c(Cl)c2)Nc2ccccc21	68*	0.3	-16	0.3	71*	16
O=C(Nc1ccc(Nc2ccccc2)cc1)c1ccco1	67*	0.3	-10	0.2	82*	9
O=C(Nc1ccnc(-c2cccnc2)n1)c1cccc(Cl)c1Cl	51*	0.5	1	0.8	24	14
Cc1cc(C)n(C(=O)C23CC4CC(CC(C4)C2)C3)n1	-3	1	-12	1	3	-1
SMILES	CYP2C19 inhib	CYP2C19 act	PostGolgi yeast	CYP2C9 activ	CYP2C9 inhib	PostGolgi ctrl
O=c1c2ccccc2nc(SCc2nnc(-c3ccccc3)o2)n1-c1ccccc1	35	0.6	nt	0	95*	nt
Cn1c(=O)[nH]c(=O)c2c1nc(NCCCn1ccnc1)n2Cc1ccccc1	80*	0.2	-1	0	96*	7
CCCOc1ccc(N2C(=O)C3ON(c4ccccc4)C(CCC)C3C2=O)cc1 (stereo unspecified)	32	0.7	3	0.5	52*	-5
Cc1ccc(-c2nc(CS(=O)(=O)CC(=O)N3CCc4ccccc4C3)c(C)o2)cc1	30	0.7	11	0.3	72*	12
O=C1C2ON(c3ccccc3)C(c3ccncc3)C2C(=O)N1c1ccc(Br)cc1 (stereo unspecified)	100*	0	22	0	99*	1
Cc1ccc(-c2noc(CCC(=O)N3CCN(c4cccc(C(F)(F)F)c4)CC3)n2)cc1	77*	0.2	2	0.1	93*	15
CCCOc1ccc(NC2=CC(=O)CC(C)(C)C2)cc1	37	0.6	-1	0.2	79*	12
COC(=O)c1cc(Br)c(=O)n(-c2cccc(F)c2)c1	52*	0.5	-6	1	0	2
O=C(NCC1CCCO1)c1cc(-c2ccccc2)on1 (stereo unspecified)	-4	1	0	2.6*	-156	6
CS(=O)(=O)N(CC(=O)Nc1ccccc1)Cc1ccc(Cl)cc1	96*	0	-8	0.1	89*	4
CCN(CC)CCN1C(=O)C(=O)/C(=C(/O)c2ccncc2)C1c1ccccc1 (stereo unspecified)	0	1	1	1	5	11
CCOC(=O)N1CCN(CC(O)COC2CC(C)CCC2C(C)C)CC1 (stereo unspecified)	57*	0.4	1	0.5	48	14
O=C(CNC(=O)c1ccccc1C(=O)O)c1ccccc1	12	0.9	nt	0.8	22	nt
CC(CN(C(N)=O)c1ccccc1O)C(=O)O (stereo unspecified)	-18	1.2	-3	1.4	-38	0
COc1cccc(C(c2nnnn2Cc2ccc(F)cc2)N2CCC(C(N)=O)CC2)c1OC (stereo unspecified)	21	0.8	4	0.9	11	-4
O=C(Nc1ccccc1C(=O)N1CCCCC1)C1CCCCC1	6	0.9	17	0.4	56*	10
CC(NC(=O)C1CCC(=O)N1Cc1ccc(F)cc1)c1ccc2c(c1)OCCO2 (stereo unspecified)	2	1	-1	0.9	13	-11
Cc1c(Cl)c(-c2n[nH]c(=S)n2-c2ccc(F)cc2)nn1C	-3	1	-3	1.1	-9	6
O=C1OC(Nc2ccccn2)c2ccccc21 (stereo unspecified)	-9	1.1	-30	1	5	9
CC1CC(C)CN(C(=O)c2ccc3c(=O)n(Cc4ccc5c(c4)OCO5)c(=S)[nH]c3c2)C1 (stereo unspecified)	48	0.5	-3	0.5	49	36*
C=CCn1c(SCc2c(C)noc2C)nc2ccccc2c1=O	95*	0	-5	0	97*	16

Compound activity deposited in PubChem BioAssay by several laboratories.
